MazEF act = increases E. coli MazEF RNase cleavage of RNA; P0AE70; hit rate 0.32% among 350,000; AID 504720; activation, % at 20 µM; FAM/BHQ RNA-DNA oligo cleavage fluorescence, 5 h; in the data active means activation above about 50%
Mtb hypoxia inh = reduces hypoxia-regulated biosensor signal in M. tuberculosis; fluorescence inhibition, % (test concentration not listed); hit rate 0.1% among 300,000; M. tuberculosis hypoxia-regulated fluorescent reporter, fluorescence; AID 1159583; in the data active means fluorescence inhibition mostly above about 23%, no sharp cut-off; inactive means mostly below about 17%
PfHsp40 rescue = compounds rescuing yeast from Plasmodium falciparum HSP40 toxicity; S. cerevisiae expressing PfHsp40, growth rescue, ATP luminescence; growth rescue, % at 12.5 µM; hit rate 0.68% among 340,000; in the data active means growth rescue above about 28%, passing the limit was not always enough;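 further: yeast W303a lacking pdr1 and pdr3 grown in galactose medium; growth measured after three days at 30 °C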
RN4220 kill = S. aureus RN4220 growth inhibition. OD600, 16 h. hit rate 0.33% among 330,000. inhibition, % (concentration not given with the values); in the data active means inhibition above about 85%;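 further: plate controls were untreated cells for no effect and reference antibiotic for full effect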
TcdB inh = blocks C. difficile toxin B glycohydrolase activity. P18177. TcdB glycohydrolase enzymatic assay, plate reader. inhibition, % at 9.99 µM. hit rate 0.24% among 350,000. AID 652162; in the data active means inhibition above about 10%
Target sequence (P18177 whole entry, looked up): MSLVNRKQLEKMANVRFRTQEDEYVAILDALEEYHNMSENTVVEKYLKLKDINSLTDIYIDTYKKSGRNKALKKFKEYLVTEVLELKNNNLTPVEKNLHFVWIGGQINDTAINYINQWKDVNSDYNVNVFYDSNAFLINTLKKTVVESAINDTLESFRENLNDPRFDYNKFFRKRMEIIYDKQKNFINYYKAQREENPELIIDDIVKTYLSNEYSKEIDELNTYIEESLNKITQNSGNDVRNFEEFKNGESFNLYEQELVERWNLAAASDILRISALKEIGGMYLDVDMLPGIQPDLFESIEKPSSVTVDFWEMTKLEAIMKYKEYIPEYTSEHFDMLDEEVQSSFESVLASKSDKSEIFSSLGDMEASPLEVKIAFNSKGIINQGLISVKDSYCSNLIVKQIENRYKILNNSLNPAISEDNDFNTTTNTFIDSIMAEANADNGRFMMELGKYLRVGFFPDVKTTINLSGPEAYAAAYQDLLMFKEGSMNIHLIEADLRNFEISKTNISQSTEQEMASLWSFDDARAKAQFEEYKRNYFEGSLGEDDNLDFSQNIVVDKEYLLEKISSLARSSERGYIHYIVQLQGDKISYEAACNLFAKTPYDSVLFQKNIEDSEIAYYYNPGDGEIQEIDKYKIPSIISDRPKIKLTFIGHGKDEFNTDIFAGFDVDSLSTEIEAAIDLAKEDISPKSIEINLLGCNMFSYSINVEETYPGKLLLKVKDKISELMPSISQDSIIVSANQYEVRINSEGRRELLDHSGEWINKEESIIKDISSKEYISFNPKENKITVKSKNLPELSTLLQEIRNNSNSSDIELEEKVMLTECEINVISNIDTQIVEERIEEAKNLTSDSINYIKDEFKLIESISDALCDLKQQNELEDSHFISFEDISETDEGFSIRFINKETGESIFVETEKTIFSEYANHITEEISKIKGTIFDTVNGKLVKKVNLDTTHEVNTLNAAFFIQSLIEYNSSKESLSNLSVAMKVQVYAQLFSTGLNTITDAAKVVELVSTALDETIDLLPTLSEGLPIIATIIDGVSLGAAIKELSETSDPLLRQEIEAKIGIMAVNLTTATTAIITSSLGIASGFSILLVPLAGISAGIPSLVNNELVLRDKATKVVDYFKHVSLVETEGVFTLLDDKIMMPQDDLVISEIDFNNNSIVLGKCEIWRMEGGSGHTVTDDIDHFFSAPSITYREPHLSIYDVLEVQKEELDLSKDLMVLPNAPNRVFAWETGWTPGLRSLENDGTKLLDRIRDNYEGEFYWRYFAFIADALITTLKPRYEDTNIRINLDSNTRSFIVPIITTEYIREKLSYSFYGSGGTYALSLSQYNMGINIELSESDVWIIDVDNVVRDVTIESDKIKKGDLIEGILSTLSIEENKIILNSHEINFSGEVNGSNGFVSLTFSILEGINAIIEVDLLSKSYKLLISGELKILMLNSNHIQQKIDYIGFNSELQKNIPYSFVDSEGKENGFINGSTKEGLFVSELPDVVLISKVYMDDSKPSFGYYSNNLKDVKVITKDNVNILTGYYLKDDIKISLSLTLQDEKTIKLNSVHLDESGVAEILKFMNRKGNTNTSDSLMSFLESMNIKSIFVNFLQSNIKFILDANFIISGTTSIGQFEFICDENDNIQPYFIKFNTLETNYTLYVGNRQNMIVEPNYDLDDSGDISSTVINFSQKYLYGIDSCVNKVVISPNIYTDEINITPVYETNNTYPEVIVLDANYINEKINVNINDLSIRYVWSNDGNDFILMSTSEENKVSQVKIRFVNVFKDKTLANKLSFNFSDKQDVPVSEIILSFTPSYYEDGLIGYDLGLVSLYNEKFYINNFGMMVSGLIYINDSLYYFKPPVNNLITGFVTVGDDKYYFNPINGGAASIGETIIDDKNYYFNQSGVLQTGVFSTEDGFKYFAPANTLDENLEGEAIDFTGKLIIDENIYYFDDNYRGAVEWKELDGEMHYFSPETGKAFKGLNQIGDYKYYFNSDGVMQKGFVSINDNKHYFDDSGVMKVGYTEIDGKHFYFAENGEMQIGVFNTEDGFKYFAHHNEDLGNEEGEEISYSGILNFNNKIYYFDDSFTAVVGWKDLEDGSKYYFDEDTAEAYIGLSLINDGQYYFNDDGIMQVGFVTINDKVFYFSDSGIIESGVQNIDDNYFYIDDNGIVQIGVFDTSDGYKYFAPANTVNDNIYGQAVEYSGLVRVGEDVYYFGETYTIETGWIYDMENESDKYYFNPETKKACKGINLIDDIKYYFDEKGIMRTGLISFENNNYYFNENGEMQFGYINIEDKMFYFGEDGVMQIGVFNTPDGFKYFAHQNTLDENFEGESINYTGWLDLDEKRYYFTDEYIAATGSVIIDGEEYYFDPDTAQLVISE
ugtP null kill = kills S. aureus RN4220 lacking UgtP; S. aureus RN4220 ugtP deletion, OD600 growth, 16 h; growth inhibition, % (concentration not given with the values); hit rate 0.54% among 330,000; in the data active means growth inhibition above about 68%;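 further: plate controls were untreated wells for no effect and antibiotic for full effect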
* hit, by the source's call; . = no result shown; ! = a repeat was not active. In the library only some 1.3% were active in any assay of this set; here they are far more common.

SMILES | MazEF act | Mtb hypoxia inh | PfHsp40 rescue | RN4220 kill | TcdB inh | ugtP null kill
COc1cccc(CNC(=O)Cn2ncn3cccc3c2=O)c1OC | 71.2* | -2.1 | -1.6 | 8.0 | 0.9 | 1.7
O=C(Oc1ccc2c(c1)O/C(=C\c1ccncc1)C2=O)c1ccccc1 | 219.5* | 8.1 | -0.8 | 10.5 | . | -4.0
CCCCCCCCCC(=O)NN=Cc1ccc(C)s1 | . | 0.4 | . | -1.7 | . | -12.8
CC(C)c1ccc(-n2cccc2/C=C2/C(=N)N3C=CSC3=NC2=O)cc1 | -5.2 | 1.9 | 0.0 | -12.8 | 0.2 | 18.1
O=C(CC(=O)Nc1ccc(Cl)c(Cl)c1)NN=Cc1ccc(O)cc1 | . | -6.3 | . | 2.8 | . | -10.6
C[C@@H]1CN([C@@H](C)CO)C(=O)Cc2cc(NS(=O)(=O)c3cccs3)ccc2O[C@H]1CN(C)Cc1ccc(C(F)(F)F)cc1 | . | . | . | . | -0.8 | .
Cc1ccc(-c2[nH]c3cc(C(N)=O)ccc3c(=O)c2O)cc1 | 5.2 | . | 44.2* | . | -0.3 | .
Cc1cccc(-c2n[nH]c(=S)n2/N=C/C=C/c2ccco2)c1 | -4.1 | . | 0.4 | . | 10.1* | .
NC(=O)CSc1nnc(-c2cc(-c3cccs3)nc3ccccc23)o1 | 58.8* | 2.0 | -1.4 | 8.5 | . | -6.4
Cc1cscc1-c1nc(NCC2CC2)nc2ccsc12 | . | . | . | . | 10.6* | .
O=C(CN1CCN(S(=O)(=O)c2ccc(Br)cc2)CC1)NN=Cc1ccc(Br)s1 | . | -9.0 | . | 3.1 | . | -9.4
Cc1cc(C)cc(N=C2NC(=O)CS2)c1 | 0.8 | 16.0 | -0.6 | 0.8 | 13.3* | 0.4
O=[N+]([O-])c1ccc(N=Nc2ccc(O)cc2O)cc1 | 5.4 | . | -0.6 | 98.6* | . | 98.0*
O=C(N/N=C/c1sc2ccccc2c1O)c1cccc2ccccc12 | 0.1 | . | 32.3* | . | . | .
Cc1cccc(C(=O)N=c2c(C#N)cc3c(=O)n4cccc(C)c4nc3n2Cc2ccco2)c1 | 53.8*! | -4.8 | 0.4 | 0.2 | -1.3 | -9.1
COc1ccc(Cl)cc1NC(=O)CC(C)=NNC(=O)c1ccccc1[N+](=O)[O-] | . | 11.4 | . | 1.9 | . | 4.2
O=C(NN=Cc1ccc(O)cc1O)C1CC1 | . | 0.5 | . | 3.8 | . | 10.2
Cc1cc(C)c(C=NNC(N)=O)c(C)c1C=NNC(N)=O | . | . | . | 0.6 | . | -0.6
COc1cccc(C(=O)Nc2cc(C)on2)c1OC | -1.9 | -1.0 | -1.0 | 4.5 | 1.0 | -1.3
CC(C)C(=O)NC(c1cccc([N+](=O)[O-])c1)c1ccc2cccnc2c1O (configuration not stated) | 4.4 | 8.6 | 227.7* | 22.4 | 0.8 | 10.9
Fc1ccc(CSc2nc3ccccc3[nH]2)c2ccccc12 | 53.5* | . | 0.0 | -13.6 | . | -7.5
O=C1CCCN1CCCN=c1c([N+](=O)[O-])nn(-c2ccc(Cl)cc2)n1O | -4.6 | 45.6* | 3.4 | 63.5 | 1.4 | 61.9
O=C(c1nnsc1S(=O)(=O)c1ccc(Cl)cc1)N1CCOCC1 | 1.2 | 22.7 | -0.8 | 10.0 | 0.5 | 19.0
Cc1ccc(C)c(NC(=O)CSc2sc3c(O)cc(=O)[nH]c3c2C#N)c1 | -4.1 | 4.3 | 0.4 | 4.3 | 0.2 | 11.5
Cc1cc(/C=C2\C(=O)NC(=O)N(Cc3ccccc3Cl)C2=O)c(C)n1-c1ccc(C(=O)O)cc1 | 59.1* | 8.3 | 0.5 | 3.5 | -0.3 | 8.5
SMILES | MazEF act | Mtb hypoxia inh | PfHsp40 rescue | RN4220 kill | TcdB inh | ugtP null kill
Cc1nc2ccccc2cc1C(=O)NN=Cc1ccco1 | . | 1.8 | . | 4.6 | . | 9.6
CCOC(=O)COc1ccc2ccccc2c1/C=C/[N+](=O)[O-] | 4.8 | 9.5 | -2.0 | 80.5 | 0.5 | 86.8*
Cc1ccc(O)c(C2=Nc3ccccc3N=C(c3ccco3)C2)c1 | 81.8* | 15.5 | -0.3 | 5.5 | . | 10.8
COc1ccc2c3c([nH]c2c1)[C@@H](CO)N(C(=O)Cc1ccccc1)CC31CN(C(=O)Cc2ccccc2)C1 | . | . | . | . | 0.5 | .
O=C(CSc1cccc2cccnc12)NN=Cc1ccncc1 | . | 13.4 | . | 1.1 | . | 1.2
O=C(Nc1nnc(C2CC2)o1)c1ccc(S(=O)(=O)N2CCCCC2)cc1 | 2.6 | 3.4 | -0.4 | 44.4 | 1.9 | 3.6
Cc1ccc(S(=O)(=O)Nc2c(C)n(C)n(-c3ccccc3)c2=O)cc1C(=O)OC(C)C(=O)c1ccccc1 (configuration not stated) | 5.7 | 21.3* | 0.8 | 17.8 | 2.0 | 22.3
Cc1cc(C)c2nc(Cl)c(C3NC(=O)c4ccccc4N3)cc2c1 (configuration not stated) | -1.9 | 5.4 | 1.5 | 4.9 | -0.6 | 3.8
COc1ccc(CN2CN=C(Nc3nc4ccccc4s3)NC2)cc1 | 62.1* | -9.9 | 1.0 | 2.9 | . | 2.3
O=S(=O)(c1cccc(Br)c1)N1CCN(c2ncnc3scc(-c4ccccc4)c23)CC1 | -9.5 | 6.4 | 0.3 | 97.6* | 0.6 | 99.1*
c1ccc(CN2CN=C(Nc3nc4ccccc4s3)NC2)cc1 | 55.5* | -0.8 | -0.7 | 2.0 | . | 6.9
CC(C)(C)c1nnc(NN=Cc2cc(Br)ccc2O)n(N)c1=O | . | -3.1 | . | 18.4 | . | -7.6
CCOC(=O)c1c(NC(=S)Nc2ccccc2)sc2c1CCN(CC)C2 | 51.2* | -0.9 | 2.8 | -14.3 | . | -4.8
Cc1noc(C)c1NC(=O)N(C)C[C@@H]1Oc2ccc(NC(=O)C3CCCCC3)cc2C(=O)N([C@@H](C)CO)C[C@H]1C | 6.6 | 7.5 | -1.1 | -16.0 | 12.5*! | -3.0
Cc1ccc(NC(=O)c2cc([N+](=O)[O-])ccc2N2CCCC2)cc1 | 1.1 | 7.9 | 3.2 | 4.7 | 2.3 | 0.0
O=C(NCc1cccs1)C1CCN(S(=O)(=O)c2cccs2)CC1 | -16.1 | -8.1 | -0.9 | -4.6 | . | -1.8
Cc1ccsc1/C=C/c1ccc2ccccc2n1 | -8.5 | 2.3 | 1.6 | 1.3 | . | 21.8
CC(C)CCNC(=S)Nc1ccc([N+](=O)[O-])cc1 | 1.7 | -4.8 | 127.6* | 25.2 | . | -0.9
CCOc1ccc(Cc2c(Cl)nc(SC)nc2N(C)C)cc1 | 0.4 | -1.7 | 0.1 | -7.2 | 0.4 | 93.2*
Nc1ccc(N=Nc2ccc(O)cc2)c(N)n1 | -7.3 | . | 2.1 | . | 20.0* | .
CC(C)(c1cc(Br)c(O)c(Br)c1)c1cc(Br)c(O)c(Br)c1 | -2.4 | . | 330.7* | . | 0.9 | .
O=C(C[C@@H]1CC[C@H]2[C@@H](COC[C@H](O)CN2Cc2cccc(C(F)(F)F)c2)O1)NCCc1ccccc1 | . | . | . | . | -1.1 | .
CC[C@@H](C)[C@@H]1CN([C@@H](C)CN2CCC[C@H]2CN2C(N)=NC[C@@H]2Cc2ccccc2)C(=N)N1CCc1ccc(Cl)c(Cl)c1 | 5.1 | . | 1.5 | . | . | .
Cc1cc(-c2ccc(Cl)cc2Cl)c(C#N)c(=O)[nH]1 | 1.1 | 14.0 | -0.8 | 4.2 | 0.4 | -3.6
CC(C)NC(=O)N(C)C[C@@H]1Oc2cc(C#Cc3ccc(F)cc3)ccc2S(=O)(=O)N([C@@H](C)CO)C[C@H]1C | . | . | . | . | 1.2 | .
SMILES | MazEF act | Mtb hypoxia inh | PfHsp40 rescue | RN4220 kill | TcdB inh | ugtP null kill
Cc1cccc(C(=O)NC(=S)Nc2ccccc2C(F)(F)F)c1 | -10.0 | 0.1 | -0.8 | -1.2 | . | 10.4
CC(=O)c1ccc(O)c(CC=C(C)C)c1 | 5.3 | . | -0.2 | 6.9 | 0.4 | 5.1
NC1=NCC(Cc2ccccc2)N1CCc1cccc(F)c1 (configuration not stated) | . | 17.3 | . | 6.3 | . | -4.4
CC(C)=CCCC1=CCC(/C=N/NC(N)=O)C(C)C1 (configuration not stated) | -1.2 | . | -1.4 | . | -2.1 | .
CN(C)c1ccc(C=c2c3ccccc3n3c2c2ccccc2[n+]3C)cc1 | -6.0 | . | 1.8 | . | -0.5 | .
COc1ccccc1NS(=O)(=O)c1cccc(NC(=O)Nc2cccc(Cl)c2)c1 | 77.2* | . | 2.1 | . | . | .
